Screening data (PubChem)
Pf Dd2 inh: inhibitors of Plasmodium falciparum Dd2 growth. P. falciparum Dd2 growth, SYBR Green, 72 h. Potency, µM (titrated, usually from 28.9 µM), most hits filed as inhibitors. 4.3% of 120,000 active. AID 1347417; active = well fitted inhibition curve with a large enough effect; note: nearly all actives have a fitted effect of over 65% in size
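Infected erythrocytes (Dd2, 0.3% parasitemia, 2.5% hematocrit final) are added to compound in RPMI-1640/Albumax II medium, grown 72 h at 37C in low oxygen, then lysed with saponin/Triton-X containing SYBR Green and read by fluorescence.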
Of the large screens only hits and unclear results are named; the others gave an inactive call; ! = a repeat was not active. The entries come from a sample that favours hits as a whole.

O=C(NCc1ccc2c(c1)OCO2)c1nc(-c2cccc(C(F)(F)F)c2)c2ccccn12	none
CCc1noc(-c2cn(C3CCN(C(=O)c4cc(C5CC5)[nH]n4)C3)nn2)n1 (stereo not given)	none
O=C(NCCc1cnc[nH]1)C1CC(=O)N(c2n[nH]c3cc(Br)ccc23)C1 (stereo not given)	none
CN(Cc1cccnc1)C1CN(S(=O)(=O)c2ccc3c(c2)OCCO3)C1	none
CCc1ccc(-n2c(-c3ccccc3)c(C)n3c4c(=O)n(C)c(=O)n(C)c4nc23)cc1	none
COc1ccc(CCNc2ncnc3c2CN(C2CCCNCC2)C(=O)CN3C)cc1 (stereo not given)	none
COc1ccccc1N1CCN(C(=O)Cn2ccn3nc(-c4ccc(F)cc4)c(CO)c3c2=O)CC1	Pf Dd2 inh 8.9µM
Cn1ncc(N2CCCC(CC(=O)Nc3ccc(F)c(F)c3)C2)cc1=O (stereo not given)	none
NC(=O)[C@@H]1C[C@H](Oc2cccnc2)CN1S(=O)(=O)c1cccc(F)c1	none
NC(=O)c1cccc(CN2CCC3(CC2)CC(c2cccnc2)=NO3)c1	none
CN(C)c1nc2c(c(=O)[nH]1)CCN(Cc1ccccc1F)CC2	none
CCc1ccc(NC(=O)NCCc2noc(C)n2)cc1	none
O=C(c1ccsc1)N1CC[C@@H]2COCCN(Cc3ccccc3)[C@@H]2C1	none
Cc1ccc(NC(=O)c2cc3n(n2)CC(c2ccc(Cl)cc2)OC3)cc1F (stereo not given)	none
CCCc1nnc(NC(=O)CSc2nnc3c4ccccc4n(CC)c3n2)s1	none
O=C(c1nccnc1C(=O)N1CCC2(CCCNC2)C1)N1CCCCC1 (stereo not given)	none
CC(=O)N1CCN(c2cncc(C(=O)N3CCOCC3)n2)CC(O)C1 (stereo not given)	none
Cc1ccc2nc(-c3ccco3)c(Nc3ccc4c(c3)OCCO4)n2c1	none
O=C(Nc1ccc(C(F)(F)F)cc1)C1CCC(CNS(=O)(=O)c2cccc3nsnc23)CC1 (stereo not given)	Pf Dd2 inh 2.8µM
COc1ccc(Cn2ccc3nc(C)c(C(=O)Nc4ccc(F)cc4)cc3c2=O)cc1	none
Cc1noc([C@H]2CCN(Cc3ccsc3)C[C@H]2NC(=O)C2CC2)n1	none
Cc1cc(C(=O)N2CCCN(S(=O)(=O)c3ccccc3)CCC(=O)NCC2)nn1C	none
COc1cccc(C(=O)N2CCn3c(nnc3C3CC3)C2)c1	none
CCOCC1(C)COc2ccc(C(=O)Nc3cccc(N(C)C)c3)cc2N1 (stereo not given)	Pf Dd2 inh 3.2µM
Cc1ccc(CN2CC[C@@H]3[C@H]2C(=O)NC[C@H](CCC(=O)NCc2cccs2)N3C)cc1	none
COc1ccccc1OC1(C(=O)O)CCN(C(=O)c2ccoc2C)CC1	none
COCCNc1ncccc1-c1noc([C@@H]2CCCN2C2CCN(C)CC2)n1	none
CCOC(=O)c1ccc(NC(=O)c2c(OCC)cc(=O)n3c2CCCC3)cc1	none
COCc1noc([C@@H]2CC(F)(F)CN2C(=O)Cc2cccc(F)c2)n1	none
COc1cccc(NC(=O)Cn2cc(C(=O)c3ccc(C)cc3)c(=O)c3cc(OC)ccc32)c1	none
Cc1cnc(CC2CCN(S(=O)(=O)c3ccccc3)CC2)n1Cc1ccccc1	Pf Dd2 inh 0.56µM
Cc1ccc2nc(-c3cccs3)c(Nc3ccc4c(c3)OCCO4)n2c1	none
COc1ccc(CNC2(Cc3cc(C(=O)N4CCCCC4)on3)COC2)cc1	none
CCOCCOC1CCN(C(=O)c2nn(C)c3ccccc23)CC1	none
CC(=O)N1CC2(CCN(Cc3ccccn3)CC2)Cc2ccccc21	none
CCOC(=O)c1c(C)oc2nc(C)nc(NCC3CCN(Cc4cc(C)ccc4C)CC3)c12	none
O=C(c1ccc(C(F)(F)F)cc1)N1CCC(n2c(=O)[nH]c3ccccc32)CC1	none
O=c1[nH]c(C2CCCN(Cc3cccc(-c4cccs4)c3)C2)nc2ccc(F)cc12 (stereo not given)	Pf Dd2 inh 8.91µM!
CCOCc1nc(C2CCCN(C(=O)Cc3ccc(C)cc3)C2)no1 (stereo not given)	none
Fc1ccc(-c2noc([C@@H]3CCCN3Cc3ccc(Cl)cc3)n2)nc1	none
COc1ccc(CCNc2nc(SCc3ccccc3Cl)nc3ccccc23)cc1OC	Pf Dd2 inh 3.5µM
Cc1nc(N2CCC(NC(=O)c3ccc(F)cc3Cl)CC2)cc(C(F)(F)F)n1	none
N#Cc1cc(CN2CCCC(C(=O)Nc3cccc(-c4ccc(F)cc4)c3)C2)c[nH]1 (stereo not given)	Pf Dd2 inh 10µM
Cc1ccc(/C=C/c2onc(C)c2S(=O)(=O)N2CCC(C(=O)Nc3cc(C)ccc3C)CC2)cc1	none
CC(=O)Nc1ccc(CN2CCn3c(nnc3-c3ccc(Cl)cc3)C2)cc1	none
COc1cccc(Nc2ccc3c(n2)C(C)(C(=O)NCCc2ccccn2)CN(C)C3)c1 (stereo not given)	Pf Dd2 inh 3.2µM
CCC1=NS(=O)(=O)c2cc(NC(C)=O)ccc2N1CC(C)C	none
O=S(=O)(c1ccc(F)cc1)N1[C@H]2CC[C@@H]1c1cncnc1C2	none
Cc1ccccc1C(=O)N(C)Cc1cccn1C	none
Cc1ccc(OCC(=O)Nc2c(C(=O)c3ccccc3)oc3ccccc23)cc1C	none
CC(C)(O)CCc1cccc(C(=O)N(Cc2ccc3c(c2)OCO3)C2CC2)c1	none
Cc1c(C(=O)NC2CC(c3nnc(CO)n3C3CC3)C2)n(C)c2c(C)cccc12 (stereo not given)	none
CC(C)c1ccc(Nc2c(-c3ccccc3O)nc3cnccn23)cc1	Pf Dd2 inh 3.5µM
COCC(=O)N1CCC(Oc2ccccc2C(=O)N2C[C@H]3CC[C@H]2C3)CC1	none
CC1=C[C@@H](CNC(=O)C2CCCCC2)[C@H](C(C)C)C[C@H]1CC(=O)N1CCN(c2ccccn2)CC1	Pf Dd2 inh 10µM
COc1cccc(/C=C/c2nc3ccccc3c(=O)n2-c2ccc(C)c(C)c2)c1OC	none
COc1ccccc1C(=O)N1CCC(c2n[nH]c(=O)n2-c2ccccc2)CC1	none
Cc1ccc(-c2cnc([C@@H]3COCCN3CC3CC3)[nH]2)cc1	none
COCCC1(NC(=O)C2CCOCC2)CCN(C(=O)c2cccnc2C)CC1	none
CN1C(=O)c2cccn2CC1CNC(=O)c1n[nH]c(=O)c2ccccc12 (stereo not given)	none
COCC(=O)N[C@H](C)c1onc(C)c1C(=O)O	none
OC[C@H]1CCN(c2ccnc3c(C(F)(F)F)cccc23)C[C@H]1O	none
CCOC(=O)c1c(S(=O)(=O)N2CCCC(C(=O)Nc3cc(C)ccc3OC)C2)c(C)n(C)c1C (stereo not given)	none
CCN1CC(CN(C)Cc2cn(-c3ccccc3C)nc2-c2ccc(OC)c(F)c2)CC1=O (stereo not given)	Pf Dd2 inh 10µM
O=C1NCCCCCCN(Cc2ccncc2)[C@@H]2CN(S(=O)(=O)c3ccccc3)CC[C@H]12	Pf Dd2 inh 10µM
Oc1ccc(-c2nc(C3CC3)nc3c2CN(Cc2ccsc2)CC3)cc1	Pf Dd2 inh 7.08µM
O=C1Nc2ccccc2CC12CCN(Cc1ccc(OC(F)(F)F)cc1)C2 (stereo not given)	Pf Dd2 inh 11.2µM
CCOc1ccccc1NC(=O)N1CC2CC(C1)[C@H]1CCCC(=O)N1C2 (stereo not given in full)	none
COCC1CN(C(C)=O)CC12CCN(C(=O)c1ccc(C(F)(F)F)cc1)CC2 (stereo not given)	none
Cc1noc(C)c1-c1cc(-c2ccc(CO)cc2)cn2cncc12	none
Cc1cn2nc(C(=O)NCCc3cccs3)cc2c(N2CCCC2)n1	Pf Dd2 inh 7.1µM
CS(=O)(=O)c1ncc(Cl)c(C(=O)N(Cc2ccc(Cl)cc2)Cc2ccco2)n1	none
CCOC(=O)N1CCC(NC(=O)c2cnn(-c3ccccc3)c2C2CCN(C(=O)OC(C)(C)C)CC2)CC1	none
COc1ccc(-c2nc(-c3c(C)noc3C)cc3cc(CO)oc23)cn1	none
COc1ccccc1Nc1ncc2c(n1)CN(C(=O)c1ccc(Oc3ccccc3)cc1)CCN2	Pf Dd2 inh 8.9µM
COc1ccc(-c2nc(C)nc3c2CCN(Cc2cncs2)CC3)cc1	none
